PubChem BioAssay AID588683 (Broad Institute, 2011)
Results with a measured potency or affinity are listed apart.

Molecular target: Kelch-like ECH-associated protein 1 (Homo sapiens) + Nuclear factor erythroid 2-related factor 2 (Homo sapiens) (UniProt Q14145+Q16236)
Assay: Keap1-Nrf2 protein-protein interaction inhibitors, dose response, biochemical, fluorescence polarization, cherry-picked samples (AID 588683);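 also: Kelch domain of Keap1 binding a fluorescein-labelled 9mer Nrf2 peptide; more negative means stronger inhibition of peptide binding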
Conditions: Keap1/Nrf2 peptide fluorescence polarization, plate reader; series mostly up to 26 µM; activity change, negative = inhibition: at the top concentration; call rule not given here

Chain of Kelch-like ECH-associated protein 1 (Homo sapiens) + Nuclear factor erythroid 2-related factor 2 (Homo sapiens) (Q14145 whole entry, looked up, the tested form may be a part): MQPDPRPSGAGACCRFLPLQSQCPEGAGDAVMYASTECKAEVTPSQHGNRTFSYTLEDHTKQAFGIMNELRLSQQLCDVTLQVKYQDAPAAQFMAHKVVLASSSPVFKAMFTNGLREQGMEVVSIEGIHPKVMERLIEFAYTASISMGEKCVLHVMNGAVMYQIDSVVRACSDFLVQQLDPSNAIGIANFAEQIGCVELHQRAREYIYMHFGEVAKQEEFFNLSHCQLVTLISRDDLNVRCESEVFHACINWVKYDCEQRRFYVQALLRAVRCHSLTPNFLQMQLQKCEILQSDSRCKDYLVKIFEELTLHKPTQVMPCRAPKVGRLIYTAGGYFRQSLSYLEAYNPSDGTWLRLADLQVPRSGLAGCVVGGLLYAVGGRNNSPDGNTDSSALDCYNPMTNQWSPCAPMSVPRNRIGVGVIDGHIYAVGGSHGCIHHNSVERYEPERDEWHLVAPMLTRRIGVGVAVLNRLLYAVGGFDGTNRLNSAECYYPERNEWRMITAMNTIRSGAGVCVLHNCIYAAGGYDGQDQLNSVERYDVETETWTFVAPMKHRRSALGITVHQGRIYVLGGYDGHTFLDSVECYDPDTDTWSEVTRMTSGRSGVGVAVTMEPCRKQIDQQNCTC
Chain of Kelch-like ECH-associated protein 1 (Homo sapiens) + Nuclear factor erythroid 2-related factor 2 (Homo sapiens) (Q16236 whole entry, looked up, the tested form may be a part): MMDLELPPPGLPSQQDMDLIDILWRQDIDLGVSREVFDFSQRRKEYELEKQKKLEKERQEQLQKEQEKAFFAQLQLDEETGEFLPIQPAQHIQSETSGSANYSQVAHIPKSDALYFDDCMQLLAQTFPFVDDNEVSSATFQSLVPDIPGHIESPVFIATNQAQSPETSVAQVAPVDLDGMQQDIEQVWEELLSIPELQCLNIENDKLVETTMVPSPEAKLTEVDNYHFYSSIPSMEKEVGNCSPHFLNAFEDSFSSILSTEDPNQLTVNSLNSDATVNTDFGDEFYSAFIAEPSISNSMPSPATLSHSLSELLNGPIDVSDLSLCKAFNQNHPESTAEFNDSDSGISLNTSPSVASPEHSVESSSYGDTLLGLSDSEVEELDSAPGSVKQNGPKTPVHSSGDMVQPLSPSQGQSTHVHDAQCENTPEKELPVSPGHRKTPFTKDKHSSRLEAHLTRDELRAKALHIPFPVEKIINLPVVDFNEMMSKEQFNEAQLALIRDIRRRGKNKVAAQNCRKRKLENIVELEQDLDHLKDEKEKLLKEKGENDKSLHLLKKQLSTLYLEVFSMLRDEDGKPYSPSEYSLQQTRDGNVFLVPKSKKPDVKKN

Activity change, negative = inhibition, inactive:
O=C(CCN1C(=O)/C(=C/c2ccco2)SC1=S)Nc1ccc(O)cc1C(=O)O 4.28%
Cc1nnsc1C(=O)N1CCN(c2ccc(F)cc2)CC1 -13.3%
CCOc1ccccc1C=C1SC(=S)NC1=O -1.41%
CCCN1CNC(=S)N(c2cc(C)ccc2C)C1 -10%
Cc1nnc(NC(=O)c2ccc3c(c2)NC(=O)CS3)s1 -3.13%
COc1cc(/C=C/C(=O)OCC(=O)c2ccc3c(c2)NC(=O)CO3)ccc1OC(F)F 29.3%
CCC(C)(C)n1nnnc1C(c1cc2ccc(OC)cc2[nH]c1=O)N1CCc2ccccc2C1 (stereo not drawn) 5.63%
COc1cccc(C2=CC(c3cccs3)n3nnnc3N2)c1 (stereo not drawn) -16.2%
C/C(=N/Nc1ccccc1C(=O)O)c1cccs1 -6.44%
Cc1ccc(-n2nnnc2SCC(=O)c2c(N)n(C3CC3)c(=O)[nH]c2=O)cc1 3.48%
CCN(CC)C(=O)C1c2ccccc2Oc2ccccc21 -5.67%
Nc1c(C(=O)Nc2ccccc2F)sc2nc(Cc3ccccc3)cc(C(F)(F)F)c12 28%
Cc1cc(C)c2c(SC(C)C)nc(N)nc2n1 0.376%
OC(CCN1CCC2(CC1)OCCO2)C(F)(F)F (stereo not drawn) -14%
Cc1nc(-c2ccc(S(=O)(=O)N3CCCN(CCc4ccccc4)CC3)s2)cs1 -12.4%
Nc1nc(SCC(=O)Nc2cc(C(F)(F)F)ccc2N2CCOCC2)n[nH]1 -1.61%
CC(C)(C)c1cc[n+](-c2[nH]c(=O)sc2/C=N/NC([S-])=Nc2ccccc2)cc1 -18.6%
CC(C)Cn1c(N)c(C(=O)CSc2nnc(-c3ccco3)n2C)c(=O)n(C)c1=O 1.3%
O=S(=O)(O)c1ccc(O)c2cc(Nc3ccccc3)ccc12 -3.04%
C=CCOc1ccc(C=NNc2ccc(S(=O)(=O)Nc3ccccc3C(=O)O)cc2[N+](=O)[O-])cc1OC -0.849%
CN(CCOc1ccc(CC2SC(=O)NC2=O)cc1)c1ccccn1 (stereo not drawn) -5.31%
CC(=O)Nc1ccc2c(c1)N(C(=O)CN(C)C)c1ccccc1CC2 -6.21%
COCCCn1c(=NC(=O)c2ccccc2)c(C#N)cc2c(=O)n3cccc(C)c3nc21 2.49%
CCC(CNc1cc(OC)cc2cccnc12)NC1CCCCC1 (stereo not drawn) -15.9%
CC1=CC(=C2N=C(c3ccccc3)OC2=O)C=C(C)O1 107%
NC(=O)COc1ccc(NC(=O)CC23CC4CC(CC(C4)C2)C3)cc1 7.9%
CNS(=O)(=O)c1ccc2c3c(cccc13)C(=O)N2C -7.61%
COC(=O)c1cc(C)nc2c1c(C)nn2-c1ccccc1 -5.13%
N/C(=N/OC(=O)c1ccc(Cl)cc1)c1ncc([N+](=O)[O-])s1 0.869%
CCCCC(CC)C(=O)Oc1ccc(O)c(C(C)(C)C)c1 (stereo not drawn) -6.25%
O=C1CCn2c1c(O)c1ccccc1c2=O -4.71%
Oc1cc(NCCN2CCOCC2)cc2cccnc12 -2.56%
O=[N+]([O-])c1cc(C(F)(F)F)ccc1NC1CCN(Cc2ccccc2)CC1 -6.35%
CCCCNC(=S)Nc1ccc(OC)nc1 -10.8%
CC1CCN(c2ccc3c(c2)S(=O)(=O)c2ccccc2C3=O)CC1 24%
CCCN(CCC)C(=O)C1c2ccccc2Oc2ccccc21 8.47%
O=C(NCc1cccc(F)c1)c1cccc2c1C(=O)c1ccc(N3CCCC3)cc1S2(=O)=O 10.5%
Cc1sc2ccccc2[n+]1CC(=O)c1ccccc1 12.6%
